# HCMV antiviral: blocks human cytomegalovirus replication; AID 1259415; activity change, negative = inhibition, % at 57.5 µM; HFF cells, HCMV-luciferase reporter, 72 h; hits give low values; actives 4.5% (n = 410,000); in the data active = activity change below about -60%; inconclusive = no clear call, values can overlap the other calls; inactive = above about -39%
#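 HFF cells seeded 16 h at 37C, treated with compounds, infected with luciferase-reporter HCMV at MOI 1 PFU/cell; luciferase read at 72 h post infection, normalized to buffer-only and Salinomycin controls.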
# Tb PYK inh: inhibitors of Trypanosoma brucei pyruvate kinase; TbPYK enzyme, Kinase-Glo Plus ATP luminescence, 45 min; Potency, µM (doses to about 76.8 µM), for inactives: at the highest dose activity, negative = inhibition, actives largely listed as inhibitors; Q57TT1; actives 0.12% (n = 410,000); AID 624173; note: potency is the fitted concentration of half-maximal effect; nearly all actives have a fitted effect of over 50% in size
#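 Enzyme and substrate buffer are dispensed first and compound is pin-transferred. ADP at 130 uM final then starts the reaction, which runs 45 min at room temperature. Detection reagent is added for 10 min before luminescence is imaged.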
# FMDV antiviral: foot and mouth disease virus antiviral activity. FMDV antiviral cell-based qHTS. Potency, µM (titrated, usually from 57.9 µM), without a hit: at the highest dose activity change, negative = inhibition, usual class: inhibitors. actives 1.2% (n = 410,000); calls by dose curve; tested in HEK293T cells; note: read-out not given here; potency is the fitted concentration of half-maximal effect; nearly all actives have a fitted effect of over 45% in size
# FBPA Giardia inh: inhibitors of Giardia lamblia fructose-1,6-bisphosphate aldolase; A8B2U2; purified Giardia FBPA; Potency, µM (top dose mostly 59.6 µM), without a hit: at the highest dose activity, negative = inhibition, usual class: inhibitors; actives 0.71% (n = 290,000); AID 2451; note: potency is the fitted concentration of half-maximal effect; nearly all actives have a fitted effect of over 55% in size
# Target sequence (A8B2U2 whole entry, looked up): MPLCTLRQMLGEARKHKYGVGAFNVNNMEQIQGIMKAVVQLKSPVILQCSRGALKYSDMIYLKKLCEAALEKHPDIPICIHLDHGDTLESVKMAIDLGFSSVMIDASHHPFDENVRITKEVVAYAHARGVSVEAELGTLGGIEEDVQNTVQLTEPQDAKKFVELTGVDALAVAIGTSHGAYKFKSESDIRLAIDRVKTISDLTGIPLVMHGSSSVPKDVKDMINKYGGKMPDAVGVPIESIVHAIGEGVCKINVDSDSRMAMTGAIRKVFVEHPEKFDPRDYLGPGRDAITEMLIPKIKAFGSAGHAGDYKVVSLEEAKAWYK
#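 Giardia FBPA (40 nM reagent) was preincubated 10 min at RT with compound (up to 57.5 uM final), then substrate plus GAPDH/TPI/NAD/arsenate coupling system with diaphorase/resazurin was added; resorufin fluorescence (525/598 nm) was read after 20 min.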
# RE007 growth inh: less growth of the S. pombe RE007 Vpr strain | S. pombe RE007 Vpr strain, BacTiter-Glo ATP luminescence, 24 h | Potency, µM (doses to about 92.2 µM), without a hit: top-dose activity change, negative = less growth, hits mostly inhibitors | actives 0.21% (n = 360,000); active = well fitted falling curve with a large enough effect; inconclusive = small, poorly fitted or top-dose-only effect; inactive = no such curve, though single readings can be large or run the other way; note: potency is the fitted concentration of half-maximal effect; nearly all actives have a fitted effect of over 50% in size
#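 Fission yeast RE007 carrying one integrated HIV-1 vpr copy, seeded at OD 0.01 in PMG+AL medium with 23 nL pinned compound. Grown 24 h at 30 degrees; viability read by BacTiter-Glo luminescence after 5 min.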
# Sm TGR inh: inhibitors of Schistosoma mansoni thioredoxin glutathione reductase. actives 3% (n = 360,000). Potency, µM (series often up to 114 µM), inactives show at the top dose activity change, negative = inhibition, hits mostly inhibitors. AID 485364. purified TGR, DTNB reduction, TNB absorbance 405 nm; note: potency is the fitted concentration of half-maximal effect; nearly all actives have a fitted effect of over 60% in size
#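 First, TGR (20 nM dispensed) and NADPH were mixed with compound. Second, a 15 min room-temperature incubation followed. Third, further NADPH and then DTNB were added to start the reaction. Finally, TNB absorbance was monitored kinetically.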
# The depositor's hits bear a star; u = inconclusive; x = not tested or not shown; ! = not active in a repeat. The list is not random: actives were taken first. Their share in the collection is about 7.7%. Unless noted, calls come from the whole dose curve; as a rule, active = well fitted curve in the direction sought with a large enough effect; inconclusive = small, poorly fitted or top-dose-only effect, or another doubt; inactive = no such curve, though single readings can be large; an effect the other way counts as inactive or inconclusive. % is set by controls: 0 for no effect and ±100 for the full control effect.
SMILES,HCMV antiviral,Tb PYK inh,FMDV antiviral,FBPA Giardia inh,RE007 growth inh,Sm TGR inh
NC1=NC[C@H](c2ccccc2)N1CCc1cc(C(F)(F)F)cc(C(F)(F)F)c1,-71*,-7%,u,11%,11%,2%
CCOc1ccc(NC(=O)C(C)Sc2nnc3cc(C)c4ccccc4n23)cc1 (configuration not stated),u,7%,-5%,x,x,3%
CC(C)CCn1nnnc1C(c1ccc(N(C)C)cc1)N1CCN(C(=O)c2ccco2)CC1 (configuration not stated),-16,0%,6%,-3%,3%,45µM*
CCCS(=O)(=O)c1nc(S(=O)(=O)c2ccc(C)cc2)c(N2CCOCC2)s1,-63*,5%,18%,14%,13%,-3%
C#CCNc1cccc2c1S(=O)(=O)N[C@H](C)CO2,15,x,x,x,x,x
CC1CCN(C(=O)/C(=C\c2cccs2)NC(=O)c2ccccc2)CC1,18,-12%,16%,-11%,-16%,4µM*
COc1cc2c[n+](C)c3c4ccccc4ccc3c2cc1OC,-82*,-4%,8%,x,u,x
Cc1ccc2c(c1)c1c(n2C)-c2[nH]ncc2CC1,-3,0%,33%,0%,20µM*,-16%
CCOC(=O)c1c(C)oc2ncnc(Nc3cc(Cl)ccc3OC)c12,4,3%,-1%,x,x,7%
C/C(CC(=O)NC1CCCC1)=N\NC(=O)Cc1cccs1,95,-11%,-14%,1%,-17%,-12%
C=C/C1=C/Cc2ccccc2[C@H](C[N+](=O)[O-])C(C(C)=O)(C(=O)OC)C1 (some centres not stated),x,x,x,-4%,x,x
Cc1cccc(C)c1NC(=O)CN(CC(=O)O)CC(=O)O,-2,-2%,x,x,x,x
O=C1/C(=C/c2ccccc2F)SC(=S)N1CC(=O)N1CCCCC1c1cccnc1 (configuration not stated),-76*,5%,0%,x,-14%,1%
COc1ccc(CCNC(=O)c2nc(-c3ccc(Cl)cc3)n3c2CCCCC3)c(OC)c1,-15,0%,u,x,x,5%
CC(C)CCC[C@](C)(O)c1ccc(C(=O)O)cc1O,-19,1%,-16%,x,-10%,x
O=C(O)/C=C/C(=O)N1N=C(c2ccco2)CC1c1ccco1 (configuration not stated),12,-1%,-10%,-1%,-10%,u
CCc1ccccc1NC(=O)CN(Cc1ccccc1)S(=O)(=O)c1ccc(Br)cc1,1,3%,0%,x,x,0%
Cc1ccc(C)c(C(Nc2ccccc2)c2ccc3ccc(C)nc3c2O)c1 (configuration not stated),15,x,6%,x,17%,x
CCOC(=O)c1c(NC(=O)COC(=O)c2ccccc2NC)sc(C(=O)N(C)C)c1C,-12,0%,25µM*,x,-5%,-5%
COC(=O)CCC(=O)N1CCOCCOCCN(C(=O)CCC(=O)OC)CCOCCOCC1,3,5%,-18%,7%,17%,0%
COc1ccccc1NC(=O)C1=C(C)Nc2nc(SCc3ccccc3)nn2C1c1cccnc1 (configuration not stated),-1,5%,-19%,x,x,-5%
CCN(C(=O)c1cn(-c2cccc(OC)c2)c(=O)c2ccccc12)c1ccccc1C,-70*,-2%,-5%,x,x,6%
COc1cccc(C(=O)N2c3nc(-c4ccco4)nn3C3(CCCCC3)[C@@H]3CCCC[C@@H]32)c1,-64*,-18%,-27%,x,x,7.9µM*
COc1cc(=O)n2c(c1C(=O)N(C)Cc1nonc1C)CCN(Cc1cccc(Cl)c1)CC2,x,x,-10%,x,x,x
C[n+]1c2n(c3ccccc31)N=C(c1ccc(-c3ccccc3)cc1)CS2,-99*,0%,u,-4%,-9%,14%
SMILES,HCMV antiviral,Tb PYK inh,FMDV antiviral,FBPA Giardia inh,RE007 growth inh,Sm TGR inh
CC(=O)Nc1ccc(SCCN2CCN(C)CCC2=O)cc1,x,x,x,0%,x,x
CC(C)NC(=O)C1CCN(C(=O)c2cc3sccc3n2Cc2ccc(Cl)cc2)CC1,x,6%,16µM*,x,x,-2%
Cc1cncn1CCc1nc2c3ccccc3nc(SCC(=O)Nc3cccc(Cl)c3)n2n1,-105*!,56%,-17%,-5%,0%,7%
Cc1cc(/C=N/NC(=O)c2cccs2)c(C)n1-c1ccccc1,u,0%,13µM*,-13%,-9%,-6%
CC(C)NC(=O)C1CCC(Cn2c(=O)c3sccc3n(CC(=O)N3CCCC3)c2=O)CC1 (configuration not stated),-89*,3%,5%,x,x,0%
Cc1ccc(S(=O)(=O)Nc2ccc(O)c(S(=O)(=O)c3ccc(C)cc3)c2)cc1,-3,-10%,58%,6%,-9%,-17%
O=C(CNc1cccc([N+](=O)[O-])c1)N/N=C/c1ccc([N+](=O)[O-])o1,-66*,-1%,11%,-1%,-11%,x
O=C(/C=C/c1ccc2ccccc2n1)c1cc(Cl)ccc1O,14,-4%,40%,-13%,16%,25µM*
O=C1C(=O)N(CCCN2CCOCC2)C(c2ccc(F)cc2)/C1=C(/O)c1ccccc1 (configuration not stated),24,4%,-1%,-1%,10%,u
COc1ccc(C(=O)N/C(=C/c2cccs2)C(=O)N2CCN(C)CC2)cc1,-35,-19%,8%,x,0%,x
Cc1cc(C)nc(N/N=C/c2ccco2)n1,28,3%,13%,u,-10%,-13%
Cc1ccc2nc(N=C(N)N)nc(C)c2c1,-89*,-17%,u,-1%,7%,5%
Cc1ccc(C)c(NC(=O)COC(=O)c2cccc3c2C(=O)c2ccccc2C3=O)c1,u,-4%,u,-16%,-8%,-10%
CC(=O)OC(C)(C)/C=C/C(=O)[C@](C)(O)C1[C@H](O)C[C@@]2(C)C3CC=C4C(C[C@H](O)C(=O)C4(C)C)[C@]3(C)C(=O)C[C@]12C (some centres not stated),x,2%,28µM*,x,-4%,x
CCOc1ccc(N(C(=O)c2snc(C(N)=O)c2N)C(C(=O)NCC2CCCO2)c2ccc(C)o2)cc1 (configuration not stated),4,2%,0%,-13%,29%,-20%
COc1ccc(-n2ccnc(NCc3ccccc3OC)c2=O)cc1,19,0%,-16%,x,x,-6%
Cn1c(CO)cnc1S(=O)(=O)Cc1ccc([N+](=O)[O-])cc1,17,3%,-15%,-2%,-2%,28µM*
